Experimental data published in ChEMBL document CHEMBL3988442, “University of Dundee, Small-Polar-MMV Screening Library” (2021).
Screen size: about 85,000 compounds; about 440 (0.52%) showed an effect of 50% or more. What follows is part of a selection rich in strong results, with near analogues and random picks from the rest.

Assay: In vitro enzyme assay to detect hydrolysis of chlorophenol red-beta-D-[…] directly proportional to the number of Toxoplasma stably expressing beta-galactosidase
Assay type: functional, organism-based, Toxoplasma gondii
Parameters: scale not given: in the data most compounds retested in dose-response had high values

| SMILES | Percent Effect (10 µM) [%] | Percent Effect (50 µM) [%] |
| --- | --- | --- |
| Cc1cccc(C(=O)N2C[C@@H](OCc3ccncc3)[C@@H]3OCCC[C@@H]32)n1.O=C(O)C(F)(F)F.O=C(O)C(F)(F)F | -3.452 | – |
| CC(C)OCCN1CCC(O)CC1 | – | 2.889 |
| CNC(=O)c1cccc(NC(C)C(=O)NCC(C)C)c1 (centres undefined) | – | -5.14 |
| CCN(CC(C)C#N)C(=O)c1sccc1C (centres undefined) | – | 16.85 |
| NC(=O)c1ccc(NC(=O)CCN2CC(O)C2)cc1 | – | -17.28 |
| O=C1CCOc2cc(O)c(F)cc21 | – | -11.53 |
| CCN(C)C(=O)CNc1ccccc1S(=O)(=O)CC | – | -2.619 |
| Clc1ccccc1C1(c2ccnc(-c3ncccn3)n2)CCNCC1 | 5.922 | – |
| OC(CNC1CCOCC1)c1cccc(OCc2ccccc2)c1 (centres undefined) | 6.488 | – |
| CN(C)c1cc(CNC(=O)c2ccncc2)ccn1 | – | -1.688 |
| NC(=O)c1cc(N2CCCC2)nc2ccccc12 | – | 2.977 |
| CN(C)C(=O)CN(C)c1ncc(C(F)(F)F)cc1Cl | – | 0.3926 |
| Cc1[nH]/c(=N\C(=O)c2csc(NC3CC3)n2)sc1C | -0.3064 | – |
| O=C(NCCCNCc1ccccc1)c1ccco1 | – | -4.419 |
| Cn1cc(CC(=O)Nc2ccc(I)cn2)cn1 | – | -1.266 |
| CCC(=O)NC1CCCN(Cc2ccc(NC(C)=O)cc2)C1 (centres undefined) | 8.052 | – |
| CC(C)NC(=O)CCN1CCC(CN2CCCC2)CC1 | – | 15.46 |

| SMILES | Percent Effect (10 µM) [%] | Percent Effect (50 µM) [%] |
| --- | --- | --- |
| Cc1ccc([C@]2(O)CC[C@H]3CN(Cc4cccc(Cl)c4Cl)C[C@H]32)nc1.O=C(O)CC(O)(CC(=O)O)C(=O)O | 51.44 | – |
| CC(NC(=O)c1ccoc1)C(=O)Nc1nccs1 (centres undefined) | – | -8.907 |
| Cc1nnc(NC(=O)N(CCO)C2CC2)s1 | – | -4.304 |
| O=C(Nc1ccc(Br)cn1)C1CCCNC1 (centres undefined) | – | 56.99 |
| CN(C)CC(C)(C)CN1CCC(c2ccnc(-c3cccc(O)c3)c2)C1 (centres undefined) | 7.739 | – |
| O=S(=O)(NCC1(O)CCOc2ccccc21)c1ccc(Cl)s1 (centres undefined) | 4.661 | – |
| CC(=O)Nc1ncc(S(=O)(=O)Nc2ccc(C)cc2)s1 | 70.91 | – |
| CCC(=O)NC1CCN(C(=O)c2ccco2)CC1 | – | -8.488 |
| O=C1CNC2(CCCCC2)C(=O)N1 | – | -1.267 |
| CCOCCN1CCN(CC(C)O)CC1 (centres undefined) | – | -13.93 |
| CCOc1ccccc1CNCC1CCN(CC(C)O)CC1 (centres undefined) | -9.723 | – |
| CCOC(=O)N1CCN(C(=O)c2onc(C)c2Cl)CC1 | – | 1.461 |
| CC(C)(C)c1cn2c(n1)C(CNCc1cnn3ccccc13)CCC2 (centres undefined) | 84.08 | – |
| NC(=O)CCSc1nnc(N2CCCC2)n1C1CC1 | – | 10.69 |
| CCOCC(C)OC(=O)c1ccnn1C (centres undefined) | – | 57.1 |
| O=C(NCc1ccc2c(c1)OCO2)n1ccnc1 | – | 96.82 |
| CC(C)CC1NCCCNC1=O (centres undefined) | – | 0.1576 |
